Source: PubChem BioAssay
Rows were chosen to be rich in hits. Some 3.5% of all compounds tested hit in one or more screens of this group.
MITF primary: MITF inhibitors, primary screen, biochemical, AlphaScreen, human. hit rate 0.91% among 650,000. AID 1259374, 2018. inhibition, % at 2.6 µM. AlphaScreen MITF homodimerization, bead proximity signal. Microphthalmia-associated transcription factor (Homo sapiens), O75030; in the data active means inhibition above about 50%;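 further: 0% = vehicle wells with protein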
TEAD-YAP block: TEAD-YAP interaction inhibition, primary screen, TEAD-YAP interaction inhibitor project, luminescence, HEK-TIYL cells; AID 1259422, 2018; inhibition, % at 9.12 µM; hit rate 1.4% among 640,000; TEAD-Gal4/YAP UAS-luciferase luminescence; in the data active means inhibition above about 32%;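 further: 0% = median of test compound wells and 100% = reference inhibitor wells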
FBW7 activator: FBW7 E3 ligase activators, primary screen, biochemical, AlphaScreen, human. AlphaScreen FBW7–phospho-cyclin E peptide binding, activator screen. normalized activity (activation), % at 26.1 µM. hit rate 0.13% among 650,000. AID 1259310, 2017; in the data active means normalized activity above about 1.9%;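 further: purified mutant Fbw7 with reduced substrate affinity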
Target sequence (Q969H0 whole entry, looked up): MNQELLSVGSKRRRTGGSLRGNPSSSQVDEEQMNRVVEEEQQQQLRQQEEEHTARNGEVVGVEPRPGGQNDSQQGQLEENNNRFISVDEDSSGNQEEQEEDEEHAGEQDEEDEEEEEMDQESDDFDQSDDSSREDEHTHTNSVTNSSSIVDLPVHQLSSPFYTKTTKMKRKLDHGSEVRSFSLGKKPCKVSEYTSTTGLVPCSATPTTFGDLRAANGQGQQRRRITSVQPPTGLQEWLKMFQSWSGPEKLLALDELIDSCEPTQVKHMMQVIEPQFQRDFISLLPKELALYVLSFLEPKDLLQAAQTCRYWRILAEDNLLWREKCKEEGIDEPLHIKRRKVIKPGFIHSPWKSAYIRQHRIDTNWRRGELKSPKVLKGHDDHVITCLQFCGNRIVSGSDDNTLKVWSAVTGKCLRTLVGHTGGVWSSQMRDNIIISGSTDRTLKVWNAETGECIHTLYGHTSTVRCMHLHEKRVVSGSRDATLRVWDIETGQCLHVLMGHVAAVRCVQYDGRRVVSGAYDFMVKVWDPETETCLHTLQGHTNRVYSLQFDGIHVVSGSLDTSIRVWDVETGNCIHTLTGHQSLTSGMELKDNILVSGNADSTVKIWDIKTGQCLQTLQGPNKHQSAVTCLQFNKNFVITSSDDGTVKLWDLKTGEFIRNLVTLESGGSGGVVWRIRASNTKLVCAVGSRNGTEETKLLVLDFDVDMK
GPR151 ag: activators of human GPR151, primary screen, cell-based, PathHunter beta-arrestin, luminescence | PathHunter beta-arrestin GPR151 cells | activation, % at 11.2 µM | hit rate 1% among 650,000 | AID 1508602, 2020; in the data active means activation above about 4.9%;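 further: 0% = median of compound wells and 100% = cells with positive control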
* marks the source's active call; other numbers are inactive results; ! = repeats disagree.

SMILES	MITF primary	TEAD-YAP block	FBW7 activator	GPR151 ag
O=C(N/N=C/c1ccco1)c1cc(O)c(O)c(O)c1	87*	-2	0	-1
Cc1ccc(Cl)cc1NC(=O)c1snnc1C	-11	-7	0	-1
CCn1nc(C)c(CN2CCC3(CC2)CC3C(=O)N2C[C@@H](C)O[C@@H](C)C2)c1C (stereo partly drawn)	-23	10	0	1
Cc1cc(/C=C(\C#N)C(=O)N2CCOCC2)c(C)n1C1CCCC1	6	32*	0	-3
CCOc1ccc(NC(=O)c2sc3ncnc(N4CCN(c5ccccc5)CC4)c3c2C)cc1	15	1	0	0
Cc1c(S(=O)(=O)Nc2cccc(Cl)c2)c(=O)n(C)c(=O)n1C	2	-2	0	0
COCc1c(C#N)c(Sc2nnc(N)s2)nc(C)c1[N+](=O)[O-]	55*	-8	0	-2
COc1ccccc1C(=O)NN1C(=O)CCC1=O	-7	-6	0	0
O=C(Cn1cc([N+](=O)[O-])cn1)Nc1ccccn1	1	2	0	3
O=[N+]([O-])c1ccc2nc(-c3ccc(OC(F)F)cc3)cn2c1	-4	45*	0	1
CCCCOc1ccc(CO)cc1OC	1	-5	2.1*	1
CN(C1=C(Cl)C(=O)OC1OC(=O)c1ccccc1)c1ccccc1 (stereo not drawn)	18	2	1	-1
Cc1nc2c(ccc3nc(NC(=O)Cc4ccccc4)sc32)s1	23	-30	0	-1
Cc1ccc(-c2csc3nnc(SCC(=O)NCCc4ccccc4)n23)cc1	0	4	0	0
c1cncc(CNc2nc(N3CCOCC3)nc3c2ncn3-c2ccsc2)c1	10	45*	0	-2
COc1ccc(CNS(=O)(=O)c2ccc(Cl)c(OC)c2)cc1	-8	-1	0	0
CC(C)COC(=O)c1ccc(NC(=O)COc2ccc(Br)cc2)cc1	0	35*	0	1
CCSc1nnc(-c2cccc(S(=O)(=O)N3CCOCC3)c2)n1C(C)CC (stereo not drawn)	-4	-4	0	-1
O=C(N/N=C/c1ccc(O)c(O)c1O)c1ccccc1-n1cccc1	56*	9	-1	-1
OC[C@@H]1CCCN1c1ccnc2c(-c3ccc(F)cc3)cnn12	2	74*	0	-2
C[n+]1c2cc(N)ccc2cc2ccc(N)cc21	52*!	-1	0	0
COC(=O)c1ccc(-c2cnc3ccc(NC4CCC(O)CC4)nn23)cc1 (stereo not drawn)	-4	41*	0	1
O=C(N/N=C/c1c[nH]c2ccccc12)c1ccncc1	14	5	0	2
COc1ccccc1CNc1ccc2c(c1)ncn2C	7	-30	1	-1
O=C(NC1CC1)c1ccc(-c2nc(NCc3nc4ccccc4[nH]3)c3ncn(C4CCCCC4)c3n2)cc1	5	45*	0	-1
SMILES	MITF primary	TEAD-YAP block	FBW7 activator	GPR151 ag
O=C(CSc1nc(-c2ccco2)cc(C(F)(F)F)n1)Nc1cccnc1	8	48*	0	1
CCCNc1ccnc(Nc2ccncc2)n1	3	36*	0	-1
O=C(O)C1CCCCC1C(=O)Nc1ccc2c(c1)OCCO2 (stereo not drawn)	19	62*	0	-1
CC(C)NC(=O)CN(c1ccc(Br)cc1)S(C)(=O)=O	3	16	1.9*	-1
CCC(=O)NC(c1ccc(Cl)cc1)c1cc(Cl)c2cccnc2c1O (stereo not drawn)	-2	-2	0	-1
CCOC(=O)C1(C(F)(F)F)N=C2C=CC=CN2C(c2ccccc2)=N1 (stereo not drawn)	-2	-6	0	0
CCc1cccc(Nc2c(-c3ccc(OC)cc3)c(=O)c2=O)c1	6	-8	1	1
Cc1c(Cc2ccc(Cl)cc2)c(-n2ccnc2)n2c(nc3ccccc32)c1C#N	10	6	0	0
COc1ccccc1N=c1oc2ccccc2cc1C(=O)Nc1ccc(Cl)cc1Cl	-2	4	0	2
COc1ccc2c(c1)cc(C)c1nn(CC(=O)NCc3ccco3)c(=O)n12	-5	7	0	0
Cc1cccc(OCC(=O)Nc2nccs2)c1	-11	54*	0	-6
C[n+]1c2cc(N)ccc2cc2ccc(N)cc21 (tested in a mixture with another compound)	57*	-14	0	-3
COc1ccc(/C=C2/SC(=S)N(N)C2=O)cc1OC	8	-11	0	2
